# Results taken from the supplement of paper PMC10037445.
# Whole data set: some 2,900 compounds, median “NF-kB SEAP reporter activity, fold change vs agonist alone” near 0.99, cut for the highest 2% near 2.6. Only a selection was taken, and the highest values are over-represented in it overall.
# Experiments:
# RAW-Dual [1] = assay: NF-kB SEAP reporter activity, fold change vs agonist alone; cytotoxicity flag (confluency mask): cytotoxic (confluency <70% of control); higher = enhanced NF-kB activity
# Procedure, shortened: (§1)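 Library stock was pin-tooled at 50 nL into 384-well plates of RAW-Dual macrophages (50,000 cells/well, DMEM), followed 1 h later by a PRR agonist, and the cells were kept at 37 °C, 5% CO2. Supernatant collected after 20 hours was read for IRF by QuantiLuc luminescence and for NF-κB by QuantiBlue absorbance at 620 nm. Reporter activity is fold change over agonist-alone wells, and a well counted as cytotoxic when its IncuCyte confluency was below 70% of agonist controls in both mask sets.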
# RAW-Dual [2] = assay: NF-kB SEAP reporter activity, fold change vs agonist alone; higher = enhanced NF-kB activity
# Procedure, shortened: as §1
# RAW-Dual [3] = assay: NF-kB SEAP reporter activity, fold change vs agonist alone; cytotoxicity flag (confluency mask): not cytotoxic; higher = enhanced NF-kB activity
# Procedure, shortened: as §1
# [4] = agonist: ODN 1826 (TLR9) 0.5 ug/mL
# [5] = agonist: Pam2CSK4 (TLR2/6) 0.1 ug/mL
# [6] = agonist: Pam3CSK4 (TLR2/1) 0.1 ug/mL
# [7] = library stock concentration (final ~1000-fold dilution): 10 mM, cytotoxicity flag (confluency mask): cytotoxic (confluency <70% of control), agonist: Imiquimod (TLR7) […]
# [8] = library stock concentration (final ~1000-fold dilution): 10 mM, cytotoxicity flag (confluency mask): cytotoxic (confluency <70% of control), agonist: MPLA (TLR4) […]
# [9] = library stock concentration (final ~1000-fold dilution): 10 mM, cytotoxicity flag (confluency mask): not cytotoxic, agonist: Imiquimod (TLR7) […]
# [10] = library stock concentration (final ~1000-fold dilution): 10 mM, cytotoxicity flag (confluency mask): not cytotoxic, agonist: MPLA (TLR4) […]
smiles,measurement,setting,value
Nc1ccc(-c2ccc3ncc4ccc(=O)n(-c5cccc(C(F)(F)F)c5)c4c3c2)cn1 (library stock concentration (final ~1000-fold dilution): 10 mM),NF-kB SEAP reporter activity,RAW-Dual [1]; agonist: LPS (TLR4) 0.1 ug/mL,5.68
same,NF-kB SEAP reporter activity,RAW-Dual [1]; [4],2.16
same,NF-kB SEAP reporter activity,RAW-Dual [1]; [5],1.77
same,NF-kB SEAP reporter activity,RAW-Dual [1]; [6],3.14
COc1ccc(-c2ccc3ncc4c(c3c2)n(-c2ccc(N3CCNCC3)c(C(F)(F)F)c2)c(=O)n4C)cn1.O=C(O)/C=C\C(=O)O,NF-kB SEAP reporter activity,RAW-Dual [2]; [7],0.273
same,NF-kB SEAP reporter activity,RAW-Dual [2]; [8],0.298
Nc1ccc(-c2ccc3ncc4ccc(=O)n(-c5cccc(C(F)(F)F)c5)c4c3c2)cn1,NF-kB SEAP reporter activity,RAW-Dual [2]; [7],2.12
same,NF-kB SEAP reporter activity,RAW-Dual [2]; [8],2.7
CCNC1(C(N)=O)CCN(c2ncnc3c2nc(-c2ccccc2Cl)n3-c2ccc(Cl)cc2)CC1.Cl (library stock concentration (final ~1000-fold dilution): 2 mM),NF-kB SEAP reporter activity,RAW-Dual [3]; agonist: LPS (TLR4) 0.1 ug/mL,0.587
same,NF-kB SEAP reporter activity,RAW-Dual [3]; [4],0.493
same,NF-kB SEAP reporter activity,RAW-Dual [3]; [5],0.537
same,NF-kB SEAP reporter activity,RAW-Dual [3]; [6],0.482
CCNC1(C(N)=O)CCN(c2ncnc3c2nc(-c2ccccc2Cl)n3-c2ccc(Cl)cc2)CC1.Cl,NF-kB SEAP reporter activity,"RAW-Dual [2]; library stock concentration (final ~1000-fold dilution): 2 mM, cytotoxicity flag (confluency mask): not cytotoxic, agonist: Imiquimod (TLR7) […]",0.57
same,NF-kB SEAP reporter activity,"RAW-Dual [2]; library stock concentration (final ~1000-fold dilution): 2 mM, cytotoxicity flag (confluency mask): not cytotoxic, agonist: MPLA (TLR4) […]",0.847
COc1ccc(-c2ccc3c(N4CCOCC4C)nc(N4CCOCC4C)nc3n2)cc1CO (stereo not drawn),NF-kB SEAP reporter activity,RAW-Dual [2]; [9],1.11
same,NF-kB SEAP reporter activity,RAW-Dual [2]; [10],1.53
COc1ccc(-c2ccc3c(N4CCOCC4C)nc(N4CCOCC4C)nc3n2)cc1CO (stereo not drawn) (library stock concentration (final ~1000-fold dilution): 10 mM),NF-kB SEAP reporter activity,RAW-Dual [3]; agonist: LPS (TLR4) 0.1 ug/mL,1.62
same,NF-kB SEAP reporter activity,RAW-Dual [3]; [4],1.12
same,NF-kB SEAP reporter activity,RAW-Dual [3]; [5],0.372
same,NF-kB SEAP reporter activity,RAW-Dual [3]; [6],0.555
Cc1cc(O)c(-c2ccc(C(C)CN(C)C)cc2)c2c1[nH]c(=O)c1sccc12.Cl.Cl (stereo not drawn) (library stock concentration (final ~1000-fold dilution): 10 mM),NF-kB SEAP reporter activity,RAW-Dual [1]; agonist: LPS (TLR4) 0.1 ug/mL,0.764
same,NF-kB SEAP reporter activity,RAW-Dual [1]; [4],0.357
same,NF-kB SEAP reporter activity,RAW-Dual [1]; [5],0.311
same,NF-kB SEAP reporter activity,RAW-Dual [1]; [6],0.482
Cc1cc(O)c(-c2ccc(C(C)CN(C)C)cc2)c2c1[nH]c(=O)c1sccc12.Cl.Cl (stereo not drawn),NF-kB SEAP reporter activity,RAW-Dual [2]; [7],1.2
same,NF-kB SEAP reporter activity,RAW-Dual [2]; [8],1.37
CC(N)C12CC3CC(CC(C3)C1)C2.Cl (stereo not drawn) (library stock concentration (final ~1000-fold dilution): 10 mM),NF-kB SEAP reporter activity,RAW-Dual [3]; agonist: LPS (TLR4) 0.1 ug/mL,1.15
same,NF-kB SEAP reporter activity,RAW-Dual [3]; [4],0.619
same,NF-kB SEAP reporter activity,RAW-Dual [3]; [5],1.24
same,NF-kB SEAP reporter activity,RAW-Dual [3]; [6],0.847
CC(N)C12CC3CC(CC(C3)C1)C2.Cl (stereo not drawn),NF-kB SEAP reporter activity,RAW-Dual [2]; [10],1.06
O=C(Cn1nnc(-c2ccncc2)c1-c1ccccc1)Nc1ccc(-c2ccccc2)cn1 (library stock concentration (final ~1000-fold dilution): 10 mM),NF-kB SEAP reporter activity,RAW-Dual [3]; agonist: LPS (TLR4) 0.1 ug/mL,1.06
same,NF-kB SEAP reporter activity,RAW-Dual [3]; [4],0.623
same,NF-kB SEAP reporter activity,RAW-Dual [3]; [5],0.34
same,NF-kB SEAP reporter activity,RAW-Dual [3]; [6],0.345
O=C(Cn1nnc(-c2ccncc2)c1-c1ccccc1)Nc1ccc(-c2ccccc2)cn1,NF-kB SEAP reporter activity,RAW-Dual [2]; [9],0.711
same,NF-kB SEAP reporter activity,RAW-Dual [2]; [10],0.961
Cc1noc(C)c1-c1cnc2c(-c3ccc(C(=O)O)cc3)cn(C(C)c3ccccn3)c2c1 (stereo not drawn),NF-kB SEAP reporter activity,RAW-Dual [2]; [9],1.59
same,NF-kB SEAP reporter activity,RAW-Dual [2]; [10],2.29
Cc1noc(C)c1-c1ccc2[nH]c(=O)n3c2c1OCC3c1ccccn1 (stereo not drawn) (library stock concentration (final ~1000-fold dilution): 10 mM),NF-kB SEAP reporter activity,RAW-Dual [3]; agonist: LPS (TLR4) 0.1 ug/mL,1.61
same,NF-kB SEAP reporter activity,RAW-Dual [3]; [4],1.67
same,NF-kB SEAP reporter activity,RAW-Dual [3]; [5],0.501
same,NF-kB SEAP reporter activity,RAW-Dual [3]; [6],1.34
COc1cc2c(cc1-c1c(C)noc1C)ncc1[nH]c(=O)n(C(C)c3ccccn3)c12 (stereo not drawn) (library stock concentration (final ~1000-fold dilution): 10 mM),NF-kB SEAP reporter activity,RAW-Dual [1]; agonist: LPS (TLR4) 0.1 ug/mL,4.87
same,NF-kB SEAP reporter activity,RAW-Dual [1]; [4],2.55
same,NF-kB SEAP reporter activity,RAW-Dual [1]; [5],0.529
same,NF-kB SEAP reporter activity,RAW-Dual [1]; [6],1.93
COc1cc2c(cc1-c1c(C)noc1C)ncc1[nH]c(=O)n(C(C)c3ccccn3)c12 (stereo not drawn),NF-kB SEAP reporter activity,RAW-Dual [2]; [7],2.61
same,NF-kB SEAP reporter activity,RAW-Dual [2]; [8],2.46
Cc1noc(C)c1-c1ccc2[nH]c(=O)n3c2c1OCC3c1ccccn1 (stereo not drawn),NF-kB SEAP reporter activity,RAW-Dual [2]; [9],1.5
same,NF-kB SEAP reporter activity,RAW-Dual [2]; [10],2.28
Cc1noc(C)c1-c1cnc2c(-c3ccc(C(=O)O)cc3)cn(C(C)c3ccccn3)c2c1 (stereo not drawn) (library stock concentration (final ~1000-fold dilution): 10 mM),NF-kB SEAP reporter activity,RAW-Dual [3]; agonist: LPS (TLR4) 0.1 ug/mL,2.32
same,NF-kB SEAP reporter activity,RAW-Dual [3]; [4],1.73
same,NF-kB SEAP reporter activity,RAW-Dual [3]; [5],0.767
same,NF-kB SEAP reporter activity,RAW-Dual [3]; [6],2.09
C=CC(=O)N1CCC(C2CCNc3c(C(N)=O)c(-c4ccc(Oc5ccccc5)cc4)nn32)CC1 (stereo not drawn) (library stock concentration (final ~1000-fold dilution): 10 mM),NF-kB SEAP reporter activity,RAW-Dual [3]; agonist: LPS (TLR4) 0.1 ug/mL,0.708
same,NF-kB SEAP reporter activity,RAW-Dual [3]; [4],0.413
same,NF-kB SEAP reporter activity,RAW-Dual [3]; [5],0.25
same,NF-kB SEAP reporter activity,RAW-Dual [3]; [6],0.279
C=CC(=O)N1CCC(C2CCNc3c(C(N)=O)c(-c4ccc(Oc5ccccc5)cc4)nn32)CC1 (stereo not drawn),NF-kB SEAP reporter activity,RAW-Dual [2]; [9],0.477
same,NF-kB SEAP reporter activity,RAW-Dual [2]; [10],0.541
Cn1c(=O)cc(C(=O)Nc2ccc3c(c2)OCCO3)c2ccccc21 (library stock concentration (final ~1000-fold dilution): 10 mM),NF-kB SEAP reporter activity,RAW-Dual [3]; agonist: LPS (TLR4) 0.1 ug/mL,0.989
same,NF-kB SEAP reporter activity,RAW-Dual [3]; [4],1.02
same,NF-kB SEAP reporter activity,RAW-Dual [3]; [5],0.995
same,NF-kB SEAP reporter activity,RAW-Dual [3]; [6],1.07
Cn1c(=O)cc(C(=O)Nc2ccc3c(c2)OCCO3)c2ccccc21,NF-kB SEAP reporter activity,RAW-Dual [2]; [9],0.997
same,NF-kB SEAP reporter activity,RAW-Dual [2]; [10],0.999
CC#CCn1c(N2CCCC(N)C2)nc2c1c(=O)n(Cc1nc(C)c3ccccc3n1)c(=O)n2C (stereo not drawn),NF-kB SEAP reporter activity,RAW-Dual [2]; [9],0.851
same,NF-kB SEAP reporter activity,RAW-Dual [2]; [10],1
CC#CCn1c(N2CCCC(N)C2)nc2c1c(=O)n(Cc1nc(C)c3ccccc3n1)c(=O)n2C (stereo not drawn) (library stock concentration (final ~1000-fold dilution): 10 mM),NF-kB SEAP reporter activity,RAW-Dual [3]; agonist: LPS (TLR4) 0.1 ug/mL,1.31
same,NF-kB SEAP reporter activity,RAW-Dual [3]; [4],0.823
same,NF-kB SEAP reporter activity,RAW-Dual [3]; [5],1.05
same,NF-kB SEAP reporter activity,RAW-Dual [3]; [6],1.17
